The text below walks through data of PubChem BioAssay AID720650 (Broad Institute, 2013).

This assay can be described thus: Biochemical counterscreen for C difficile toxins, absence of UDPG, inhibitor dose response (AID 720650). The settings on record: series mostly up to 19.5 µM. For orientation: Counterscreens check selectivity or assay interference.

The source made the active and inactive calls. The rule behind the calls is not given here.

Turning to `O=C(Nc1ccccc1F)N1C[C@@H]2N[C@H](C1)C2c1ccc(-c2cccc(F)c2)cc1` (some centres not stated), the AC50 result was “inactive”.
For `Cc1ccc(Oc2c(CO)c(-c3ccccc3)nn2C)cc1` the value was “inactive”.
Next, `CC(OC(=O)c1cccnc1Cl)C(=O)NC1CCCCC1` (configuration not stated): “inactive”.
For `CCOC(=O)Cn1c(C(F)(F)F)nc2nc(Cl)c(Cl)nc21` the value was “inactive”; for `C[C@H](CO)N1C[C@H](C)[C@@H](CN(C)C(=O)Nc2ccc(C(F)(F)F)cc2)Oc2ccc(NC(=O)C3CCCCC3)cc2C1=O`, “inactive”.
On to `CC(C)(C)N1[C@@H](CC(=O)O)c2cc(C(F)(F)F)ccc2S1(=O)=O`, for which the AC50 entry is “inactive”.
For `COC(=O)C[C@H]1CC[C@@H]2[C@@H](COc3ccc(NC(=O)c4cccc(OC)c4)cc3C(=O)N2C)O1` the value was “inactive”.

As a reminder, the AC50 is the concentration giving half of the maximal activity seen.
